Substitutions are numbered along the chain they refer to.
How the values were obtained:
Experiment in all cases: protein-binding microarray (PBM); PBM: ~300 nM protein, 6 mM HEPES pH 7.8, 80 mM KCl, 0.5 mM EDTA, 0.5 mM EGTA, 6% glycerol, 35 ng/ul poly-dIdC, 1% milk, 1 h, room temperature; Ap Aiptasia and Nv Nematostella (sea anemones) / Co Capsaspora / Aq Amphimedon (sponge) / Dm Drosophila / Hu human; RHD is the Rel homology domain; high values mean tight binding
Conditions in all cases: dsDNA, one strand shown
GST-Ap-NF-kB RHD = target: T1, GST-Ap-NF-kB RHD (Exaiptasia pallida (Aiptasia), UniProt A0A913YAJ5 2-422)
T1 sequence: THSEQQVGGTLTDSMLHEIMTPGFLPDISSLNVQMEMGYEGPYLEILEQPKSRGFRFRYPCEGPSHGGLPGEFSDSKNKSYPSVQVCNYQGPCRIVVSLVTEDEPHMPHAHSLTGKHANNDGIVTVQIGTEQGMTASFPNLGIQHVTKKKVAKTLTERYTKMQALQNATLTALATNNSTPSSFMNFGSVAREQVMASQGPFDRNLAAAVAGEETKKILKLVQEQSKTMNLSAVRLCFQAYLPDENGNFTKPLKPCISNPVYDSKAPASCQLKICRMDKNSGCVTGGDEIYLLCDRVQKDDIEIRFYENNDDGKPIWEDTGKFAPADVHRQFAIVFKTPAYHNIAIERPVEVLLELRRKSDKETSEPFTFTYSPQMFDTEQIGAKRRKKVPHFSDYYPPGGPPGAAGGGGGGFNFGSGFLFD

[1] = target: T2, GST-Nv-NF-kB (Cys allele) (Nematostella vectensis, UniProt E5G601 2-411)
T2 sequence: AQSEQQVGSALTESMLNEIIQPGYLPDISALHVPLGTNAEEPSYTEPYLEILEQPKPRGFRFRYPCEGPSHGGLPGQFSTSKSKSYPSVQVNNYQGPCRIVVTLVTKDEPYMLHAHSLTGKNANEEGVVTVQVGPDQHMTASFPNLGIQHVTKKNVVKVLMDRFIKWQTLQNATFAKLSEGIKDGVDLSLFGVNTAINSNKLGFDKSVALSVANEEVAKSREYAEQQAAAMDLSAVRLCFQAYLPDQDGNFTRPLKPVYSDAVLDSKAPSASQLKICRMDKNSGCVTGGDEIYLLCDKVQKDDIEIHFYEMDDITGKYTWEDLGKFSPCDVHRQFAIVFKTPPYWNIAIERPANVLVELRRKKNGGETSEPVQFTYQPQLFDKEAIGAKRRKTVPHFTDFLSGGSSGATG

[2] = target: T3, GST-Nv-NF-kB (Ser allele) (Nematostella vectensis, UniProt A7UNT2 2-411)
T3 sequence: T2 sequence with Q21R, C66S, S207N, E215Q, V217A, E225K, A268E, D399E

GST-Co-NF-kB = target: T4, GST-Co-NF-kB (Capsaspora owczarzaki, UniProt F1ARL5 200-546)
T4 sequence: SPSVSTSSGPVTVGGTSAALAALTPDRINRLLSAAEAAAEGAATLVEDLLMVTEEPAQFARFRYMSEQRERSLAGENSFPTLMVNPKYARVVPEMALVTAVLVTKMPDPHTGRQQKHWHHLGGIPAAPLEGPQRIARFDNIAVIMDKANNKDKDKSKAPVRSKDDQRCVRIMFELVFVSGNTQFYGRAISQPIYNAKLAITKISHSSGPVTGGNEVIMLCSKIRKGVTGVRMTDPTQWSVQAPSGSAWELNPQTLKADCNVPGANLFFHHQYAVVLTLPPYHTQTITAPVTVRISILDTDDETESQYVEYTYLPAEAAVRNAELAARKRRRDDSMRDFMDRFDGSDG

GST-Dm-Relish = target: T5, GST-Dm-Relish (Drosophila melanogaster, UniProt Q94527 99-473)
T5 sequence: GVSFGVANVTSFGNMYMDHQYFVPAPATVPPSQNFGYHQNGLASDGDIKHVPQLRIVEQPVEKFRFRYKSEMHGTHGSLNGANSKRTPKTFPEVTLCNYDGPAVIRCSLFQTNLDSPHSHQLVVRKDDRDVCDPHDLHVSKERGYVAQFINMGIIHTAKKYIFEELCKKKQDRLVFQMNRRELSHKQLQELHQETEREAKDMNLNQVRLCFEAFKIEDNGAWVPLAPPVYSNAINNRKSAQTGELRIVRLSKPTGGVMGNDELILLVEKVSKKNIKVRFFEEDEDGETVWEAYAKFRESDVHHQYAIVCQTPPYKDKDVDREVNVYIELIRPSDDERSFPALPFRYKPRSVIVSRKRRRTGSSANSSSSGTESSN

GST-Aq-NF-kB = target: T6, GST-Aq-NF-kB (Amphimedon queenslandica, UniProt A9Y5G7 2-389)
T6 sequence: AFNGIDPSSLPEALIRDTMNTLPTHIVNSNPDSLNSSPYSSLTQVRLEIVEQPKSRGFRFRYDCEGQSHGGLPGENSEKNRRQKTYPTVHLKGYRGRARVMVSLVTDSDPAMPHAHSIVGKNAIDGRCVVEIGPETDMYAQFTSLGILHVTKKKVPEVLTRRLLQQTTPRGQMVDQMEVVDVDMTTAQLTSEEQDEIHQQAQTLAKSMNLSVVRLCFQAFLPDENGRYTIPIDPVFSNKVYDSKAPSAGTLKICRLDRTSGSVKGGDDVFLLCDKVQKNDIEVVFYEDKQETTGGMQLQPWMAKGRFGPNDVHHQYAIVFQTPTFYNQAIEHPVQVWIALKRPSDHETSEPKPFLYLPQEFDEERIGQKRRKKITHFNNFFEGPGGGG

GST-Hu-p50 = GST-Hu-p50 (Homo sapiens, UniProt P19838 7-356)
Chain of GST-Hu-p50 (P19838 7-356): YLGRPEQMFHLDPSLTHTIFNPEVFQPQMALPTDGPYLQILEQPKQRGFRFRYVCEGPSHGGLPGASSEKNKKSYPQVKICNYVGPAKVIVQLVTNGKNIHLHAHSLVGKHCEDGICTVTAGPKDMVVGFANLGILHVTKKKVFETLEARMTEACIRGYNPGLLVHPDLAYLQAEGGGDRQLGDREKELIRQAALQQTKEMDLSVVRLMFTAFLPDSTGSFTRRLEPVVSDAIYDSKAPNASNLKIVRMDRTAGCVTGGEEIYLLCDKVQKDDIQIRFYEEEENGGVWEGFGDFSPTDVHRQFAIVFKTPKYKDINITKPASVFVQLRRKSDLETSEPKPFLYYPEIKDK

Row | Sequence | binding signal (GST-Ap-NF-kB RHD) | binding signal [1] | binding signal [2] | binding signal (GST-Co-NF-kB) | binding signal (GST-Dm-Relish) | binding signal (GST-Aq-NF-kB) | binding signal (GST-Hu-p50)
1 | CCGATTAACATCATTTTGGGGACTGATGTTAATCGGGTCTTGATTCGCTTGACGCTGCTG | 2.93 z-score | 3.66 z-score | 3.16 z-score | 1.94 z-score | 1.4 z-score | 4.11 z-score | 3.28 z-score
2 | CCGATTAACATCAGGACTTCCCCTGATGTTAATCGGGTCTTGATTCGCTTGACGCTGCTG | 10.1 z-score | 10.5 z-score | 9.94 z-score | 4.57 z-score | 9.98 z-score | 10.4 z-score | 6.36 z-score
3 | CCGATTAACATCAGGGGGACAACTGATGTTAATCGGGTCTTGATTCGCTTGACGCTGCTG | 5.19 z-score | 5.15 z-score | 4.83 z-score | 6.16 z-score | 3.66 z-score | 4.24 z-score | 4.46 z-score
4 | CCGATTAACATCACAGTTTCCCCTGATGTTAATCGGGTCTTGATTCGCTTGACGCTGCTG | 6.64 z-score | 7.28 z-score | 10.3 z-score | 7.74 z-score | 3.35 z-score | 4.9 z-score | 5.61 z-score
5 | CCGATTAACATCAAGCAATCCCCTGATGTTAATCGGGTCTTGATTCGCTTGACGCTGCTG | 6.44 z-score | 6.39 z-score | 6.94 z-score | 2.5 z-score | 5.11 z-score | 4.53 z-score | 5.37 z-score
6 | CCGATTAACATCAGAATTTCCCCTGATGTTAATCGGGTCTTGATTCGCTTGACGCTGCTG | 9.18 z-score | 10.1 z-score | 11.5 z-score | 8.73 z-score | 6.98 z-score | 8.28 z-score | 6.93 z-score
7 | CCGATTAACATCAAGAACCCCCTTGATGTTAATCGGGTCTTGATTCGCTTGACGCTGCTG | 7.4 z-score | 6.12 z-score | 7.11 z-score | 1.5 z-score | 8.56 z-score | 6.48 z-score | 6.86 z-score
8 | CCGATTAACATCAAGGGGGAGAATGATGTTAATCGGGTCTTGATTCGCTTGACGCTGCTG | 5.78 z-score | 6.63 z-score | 7.33 z-score | 7.92 z-score | 2.2 z-score | 4.93 z-score | 6.83 z-score
9 | CCGATTAACATCACGTAATTCCCTGATGTTAATCGGGTCTTGATTCGCTTGACGCTGCTG | 3.45 z-score | 4.96 z-score | 5.01 z-score | 4.02 z-score | 6.81 z-score | 4.89 z-score | 3.49 z-score
10 | CCGATTAACATCACAATATCCCCTGATGTTAATCGGGTCTTGATTCGCTTGACGCTGCTG | 7.16 z-score | 6.58 z-score | 7.91 z-score | 4.15 z-score | 5.03 z-score | 4.96 z-score | 4.67 z-score
11 | CCGATTAACATCAGTAAATCCCATGATGTTAATCGGGTCTTGATTCGCTTGACGCTGCTG | 1.49 z-score | 1.09 z-score | 1.18 z-score | 1.48 z-score | 7.4 z-score | 2.3 z-score | 1.94 z-score
12 | CCGATTAACATCAACGAATTCCCTGATGTTAATCGGGTCTTGATTCGCTTGACGCTGCTG | 2.81 z-score | 4.07 z-score | 4.93 z-score | 2.64 z-score | 2.28 z-score | 3.08 z-score | 3.08 z-score
13 | CCGATTAACATCACCCTTCCCCCTGATGTTAATCGGGTCTTGATTCGCTTGACGCTGCTG | 4.54 z-score | 4.49 z-score | 5.26 z-score | 5.61 z-score | 2.99 z-score | 4.32 z-score | 4.43 z-score
14 | CCGATTAACATCAGGGATTTTACTGATGTTAATCGGGTCTTGATTCGCTTGACGCTGCTG | 3.97 z-score | 3.99 z-score | 2.96 z-score | 2.36 z-score | 7.1 z-score | 5.29 z-score | 3.96 z-score
15 | CCGATTAACATCAGAATTACCCCTGATGTTAATCGGGTCTTGATTCGCTTGACGCTGCTG | 4.43 z-score | 5.36 z-score | 5.04 z-score | 5.87 z-score | 2.94 z-score | 5.49 z-score | 4.69 z-score
16 | CCGATTAACATCAGGGGGAGAACTGATGTTAATCGGGTCTTGATTCGCTTGACGCTGCTG | 6.04 z-score | 5.02 z-score | 6.45 z-score | 7.22 z-score | 6.51 z-score | 4.8 z-score | 5.85 z-score
17 | CCGATTAACATCAGGAGCCCCCCTGATGTTAATCGGGTCTTGATTCGCTTGACGCTGCTG | 5.02 z-score | 3.27 z-score | 2.66 z-score | 2.66 z-score | 6.02 z-score | 5.04 z-score | 4.41 z-score
18 | CCGATTAACATCAGGGGGTAAGATGATGTTAATCGGGTCTTGATTCGCTTGACGCTGCTG | 3.96 z-score | 3.13 z-score | 3.97 z-score | 5.47 z-score | 1.62 z-score | 3.34 z-score | 3.07 z-score
19 | CCGATTAACATCAAGTTCCCCCCTGATGTTAATCGGGTCTTGATTCGCTTGACGCTGCTG | 7.37 z-score | 6.39 z-score | 7.26 z-score | 10.1 z-score | 6.95 z-score | 6.03 z-score | 6.13 z-score
20 | CCGATTAACATCAATTTCCCACCTGATGTTAATCGGGTCTTGATTCGCTTGACGCTGCTG | 2.39 z-score | 3.38 z-score | 3.89 z-score | 2.84 z-score | 1.17 z-score | 2.26 z-score | 2.74 z-score
21 | CCGATTAACATCAAAATTACCCCTGATGTTAATCGGGTCTTGATTCGCTTGACGCTGCTG | 4.94 z-score | 6.27 z-score | 7.21 z-score | 7.33 z-score | 5.24 z-score | 6.34 z-score | 5.3 z-score
22 | CCGATTAACATCAATTCCCCCCATGATGTTAATCGGGTCTTGATTCGCTTGACGCTGCTG | 7.01 z-score | 7.06 z-score | 6.97 z-score | 9.55 z-score | 4.89 z-score | 5.8 z-score | 6.18 z-score
23 | CCGATTAACATCAAAATATCCCCTGATGTTAATCGGGTCTTGATTCGCTTGACGCTGCTG | 8.8 z-score | 9.37 z-score | 11 z-score | 5.38 z-score | 8.53 z-score | 7.25 z-score | 7.09 z-score
24 | CCGATTAACATCAGTTTTCCCCATGATGTTAATCGGGTCTTGATTCGCTTGACGCTGCTG | 6.49 z-score | 7.03 z-score | 9.09 z-score | 9.45 z-score | 3.42 z-score | 4.82 z-score | 5.76 z-score

— paper PMC5700166
